# Source: PubChem BioAssay (NCATS)
# Where “and” joins values, the source holds several entries; their conditions need not be identical. Identical values can stand only once. Values without a mark were called inactive. Inconclusive results are not listed. Where a call stands in place of a potency, no number is given. Calls of active or inactive are those of the source. Unless noted, calls follow the shape of the dose curve; as a rule, active = well fitted curve in the direction sought with a large enough effect; inconclusive = small, poorly fitted or top-dose-only effect, or another doubt; inactive = no such curve, though single readings can be large; an effect the other way counts as inactive or inconclusive.
# How the values were obtained:
# [1] = Natriuretic polypeptide receptor (hNpr1) antagonism - Pilot counterscreen GloSensor control cell line (AID 1347045; calls by dose curve; also: series mostly up to about 38 µM)
# How it was run: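 HEK293 cells carrying the GloSensor cGMP sensor (GIP/pGS-40F) were loaded with 2% GloSensor reagent for 2 h, exposed to compounds for 30 min, and then stimulated with 50 uM sodium nitroprusside for 20 min at room temperature.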
# [2] = biological target: Atrial natriuretic peptide receptor 1 (Homo sapiens) (UniProt P16066); test: Natriuretic polypeptide receptor (hNpr1) antagonism - Pilot screen (AID 1347049; calls by dose curve)
# How it was run: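 Readout is cGMP-driven firefly luciferase luminescence in HEK293 cells carrying hNpr1 and a PDE5-domain GloSensor, read before and 20 min after 0.1 nM hNppA stimulation. Cells had 2% substrate reagent for 2 h and test compound for 30 min.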
# [3] = biological target: Atrial natriuretic peptide receptor 2 (Homo sapiens) (UniProt P20594); test: Natriuretic polypeptide receptor (hNpr2) antagonism - Pilot subtype selectivity assay (AID 1347050; calls by dose curve)
# How it was run: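 Pilot selectivity screen against hNpr2: HEK293 cGMP-sensor cells are treated with LOPAC1280 compounds, then with hNppC peptide at 1 nM final. The cGMP-driven luminescence change over 20 min at room temperature is the read-out.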
# [4] = NS1 protein of Zika virus - qHTS assay to identify small molecule inhibitors in human HEK 293 cells (AID 1347053); also: series mostly up to about 46 µM; nearly all actives have a fitted effect of over 55% in size
# How it was run: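 HEK 293; 20 h pre-culture, 37 C/5% CO2; cpd 1 h pre-infection; ZIKV MR766, MOI = 0.5, 24 h, 37 C; TR-FRET NS1 readout (two anti-NS1 Abs); norm. to no-virus vs infected.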
# [5] = biological target: Parathyroid hormone/parathyroid hormone-related peptide receptor (Homo sapiens) (UniProt Q03431); test: qHTS for PTHR1 Agonists: Optimization Screen against the NCGC LOPAC library (AID 1347079);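 also: GloSensor cAMP luminescence in HEK-293 GP2 cells expressing human PTHR1 with IBMX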
# How it was run: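 Compounds were tested across a qHTS titration. PTHR1-expressing GP2 cells report cAMP rises via GloSensor luminescence after 1 hr compound exposure at 37C with IBMX present.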
# [6] = qHTS of pediatric cancer cell lines to identify multiple opportunities for drug repurposing: Primary screen for TC32 cells (AID 1347089); also: nearly all actives have a fitted effect of over 60% in size
# How it was run: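 In the primary qHTS, MIPE compounds were tested at 11 concentrations (0.78 nM to 46 µM) and NPC compounds at 8 (0.59 nM to 46 µM) on TC32 cells for 48 h. CellTiter-Glo luminescence gave viability.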
# [7] = qHTS of pediatric cancer cell lines to identify multiple opportunities for drug repurposing: Primary screen for DAOY cells (AID 1347090); also: nearly all actives have a fitted effect of over 55% in size; also: potency is read from the fitted curve at half-maximal effect
# How it was run: (§1)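 Cell viability, CellTiter-Glo luminescence; 500-1,000 cells/well, 8- or 11-point titration, 48 h compound exposure at 37 degrees C, 5% CO2. Controls: DMSO neutral, bortezomib 2.3 µM final as positive.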
# [8] = qHTS of pediatric cancer cell lines to identify multiple opportunities for drug repurposing: Primary screen for SJ-GBM2 cells (AID 1347091); also: potency is read from the fitted curve at half-maximal effect
# How it was run: as §1
# [9] = qHTS of pediatric cancer cell lines to identify multiple opportunities for drug repurposing: Primary screen for SK-N-MC cells (AID 1347093); also: potency is read from the fitted curve at half-maximal effect
# How it was run: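 Metabolically active cells were quantified by ATP-dependent luminescence (CellTiter-Glo, 15 min at room temperature) following 48 h treatment. Cells had been plated at 500-1,000 per well and settled for 5 h beforehand.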
# [10] = qHTS of pediatric cancer cell lines to identify multiple opportunities for drug repurposing: Primary screen for NB-EBc1 cells (AID 1347095)
# How it was run: (§2)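 Cells seeded at 500-1,000 cells/well in growth media, rested 5 hours at 37 degrees C, 5% CO2, then dosed; MIPE compounds at 11-point (from 0.78 nM) and NPC at 8-point (from 0.59 nM) final concentrations. Viability by CellTiter-Glo luminescence after 48 hours.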
# [11] = qHTS of pediatric cancer cell lines to identify multiple opportunities for drug repurposing: Primary screen for Saos-2 cells (AID 1347097); also: nearly all actives have a fitted effect of over 40% in size
# How it was run: as §2
# [12] = qHTS of pediatric cancer cell lines to identify multiple opportunities for drug repurposing: Primary screen for SK-N-SH cells (AID 1347098); also: nearly all actives have a fitted effect of over 65% in size; also: potency is read from the fitted curve at half-maximal effect
# How it was run: (§3)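 Cells (500-1,000/well) rested 5 h, then received compounds for 48 h; metabolically active cells were measured by CellTiter-Glo luminescence. Final concentrations spanned up to 46 µM (MIPE, 11-point) or 0.59 nM-46 µM (NPC, 8-point) in primary screens, 11-point in follow-ups.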
# [13] = qHTS of pediatric cancer cell lines to identify multiple opportunities for drug repurposing: Primary screen for NB1643 cells (AID 1347099); also: nearly all actives have a fitted effect of over 50% in size; also: potency is read from the fitted curve at half-maximal effect
# How it was run: as §2
# [14] = qHTS of pediatric cancer cell lines to identify multiple opportunities for drug repurposing: Primary screen for LAN-5 cells (AID 1347100)
# How it was run: as §3
# [15] = biological target: T1, Tyrosine-protein phosphatase non-receptor type substrate 1 (Homo sapiens) + Leukocyte surface antigen CD47 (Homo sapiens) (UniProt P78324+Q08722); test: CD47-SIRPalpha protein protein interaction - LANCE assay qHTS validation (AID 1347057; active = well fitted curve in the direction sought with a large enough effect in the signal ratio, with a control signal flat, not every such curve was filed as active; the % refers to the signal ratio; also: series mostly up to about 38 µM)
# How it was run: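 First, His-tagged CD47 and Eu-labelled anti-His antibody met the compound for 30 min; next, site-specifically biotinylated SIRPalpha was added for 30 min; finally streptavidin-APC was added before reading the TR-FRET ratio.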
# [16] = biological target: T1, Tyrosine-protein phosphatase non-receptor type substrate 1 (Homo sapiens) + Leukocyte surface antigen CD47 (Homo sapiens); test: CD47-SIRPalpha protein protein interaction - HTRF assay qHTS validation (AID 1347058; active = well fitted curve in the direction sought with a large enough effect in the signal ratio, not every such curve was filed as active; the % refers to the signal ratio;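 also: recombinant soluble extracellular CD47 with His tag and biotinylated SIRPalpha domains; series mostly up to about 38 µM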)
# How it was run: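 TR-FRET read (Ch1/Ch2 ratio) of soluble extracellular CD47 and Avi-biotinylated SIRPalpha domains in PBS pH 7.4 with 0.05% IGEPAL; 7-point compound titration. Sequential 30 min room-temperature steps; non-biotinylated SIRPalpha as control inhibitor.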
# [17] = biological target: T1, Tyrosine-protein phosphatase non-receptor type substrate 1 (Homo sapiens) + Leukocyte surface antigen CD47 (Homo sapiens); test: CD47-SIRPalpha protein protein interaction - Alpha assay qHTS validation (AID 1347059);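 also: bead proximity luminescence from CD47 binding SIRPalpha after compound preincubation with SIRPalpha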
# How it was run: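 Binding is measured by AlphaScreen proximity: Ni-NTA acceptor beads capture His-CD47, streptavidin donor beads capture biotin-SIRPalpha. Each of three additions (SIRPalpha with compound, CD47, beads) incubates 30 min at room temperature protected from light.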
# [18] = qHTS of pediatric cancer cell lines to identify multiple opportunities for drug repurposing: Primary screen for U-2 OS cells (AID 1347096); also: nearly all actives have a fitted effect of over 50% in size; also: potency is read from the fitted curve at half-maximal effect
# How it was run: as §3
# [19] = qHTS of pediatric cancer cell lines to identify multiple opportunities for drug repurposing: Primary screen for BT-37 cells (AID 1347094); also: series mostly up to about 57 µM
# How it was run: as §2
# [20] = qHTS of pediatric cancer cell lines to identify multiple opportunities for drug repurposing: Primary screen for A673 cells (AID 1347092); also: nearly all actives have a fitted effect of over 45% in size; also: potency is read from the fitted curve at half-maximal effect
# How it was run: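 48 h compound exposure, A673, 500-1,000 cells/well, 37 degrees C/5% CO2. MIPE: 11-point, 0.78 nM-46 µM; NPC: 8-point, 0.59 nM-46 µM (final). Readout CellTiter-Glo luminescence after 15 min RT.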
# Sequence of Parathyroid hormone/parathyroid hormone-related peptide receptor (Homo sapiens) (Q03431 whole entry, looked up): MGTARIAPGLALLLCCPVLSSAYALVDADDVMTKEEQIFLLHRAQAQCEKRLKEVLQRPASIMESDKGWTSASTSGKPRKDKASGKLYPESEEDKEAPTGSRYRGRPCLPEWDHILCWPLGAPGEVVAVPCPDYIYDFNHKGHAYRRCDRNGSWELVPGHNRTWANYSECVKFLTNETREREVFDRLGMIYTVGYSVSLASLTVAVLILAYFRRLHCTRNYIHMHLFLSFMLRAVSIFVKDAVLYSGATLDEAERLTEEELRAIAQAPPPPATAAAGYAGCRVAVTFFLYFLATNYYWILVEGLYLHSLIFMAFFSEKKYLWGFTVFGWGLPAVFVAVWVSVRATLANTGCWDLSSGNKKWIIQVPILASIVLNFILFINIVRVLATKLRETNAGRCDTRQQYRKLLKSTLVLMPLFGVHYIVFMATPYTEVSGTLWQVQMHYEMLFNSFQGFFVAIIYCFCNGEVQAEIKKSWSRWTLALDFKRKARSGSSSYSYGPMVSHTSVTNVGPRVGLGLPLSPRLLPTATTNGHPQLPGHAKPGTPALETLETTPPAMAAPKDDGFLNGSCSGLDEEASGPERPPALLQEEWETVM
# T1 sequence (P78324 whole entry, looked up): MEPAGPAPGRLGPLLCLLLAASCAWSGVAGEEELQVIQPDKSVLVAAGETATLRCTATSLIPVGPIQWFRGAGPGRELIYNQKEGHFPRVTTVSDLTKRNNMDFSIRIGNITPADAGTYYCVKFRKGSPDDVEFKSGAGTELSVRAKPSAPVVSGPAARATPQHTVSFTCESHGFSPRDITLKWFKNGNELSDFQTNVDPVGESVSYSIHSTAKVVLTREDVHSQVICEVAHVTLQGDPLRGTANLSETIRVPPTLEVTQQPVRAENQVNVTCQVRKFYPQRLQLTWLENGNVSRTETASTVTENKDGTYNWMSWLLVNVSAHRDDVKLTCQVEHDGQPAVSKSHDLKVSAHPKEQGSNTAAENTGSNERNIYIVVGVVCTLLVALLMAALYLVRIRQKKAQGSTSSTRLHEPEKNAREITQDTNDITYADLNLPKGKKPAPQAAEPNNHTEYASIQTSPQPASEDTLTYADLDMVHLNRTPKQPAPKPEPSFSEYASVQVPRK
# T1 sequence (Q08722 whole entry, looked up): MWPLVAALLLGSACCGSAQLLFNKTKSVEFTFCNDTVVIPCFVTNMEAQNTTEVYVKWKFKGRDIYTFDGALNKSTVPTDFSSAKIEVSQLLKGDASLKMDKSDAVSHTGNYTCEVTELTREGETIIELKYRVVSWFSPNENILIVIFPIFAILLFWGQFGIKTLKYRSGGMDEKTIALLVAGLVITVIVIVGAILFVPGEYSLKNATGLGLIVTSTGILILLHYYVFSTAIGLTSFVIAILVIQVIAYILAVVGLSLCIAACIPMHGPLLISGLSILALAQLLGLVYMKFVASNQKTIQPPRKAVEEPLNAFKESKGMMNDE
# Sequence of Atrial natriuretic peptide receptor 1 (Homo sapiens) (P16066 whole entry, looked up): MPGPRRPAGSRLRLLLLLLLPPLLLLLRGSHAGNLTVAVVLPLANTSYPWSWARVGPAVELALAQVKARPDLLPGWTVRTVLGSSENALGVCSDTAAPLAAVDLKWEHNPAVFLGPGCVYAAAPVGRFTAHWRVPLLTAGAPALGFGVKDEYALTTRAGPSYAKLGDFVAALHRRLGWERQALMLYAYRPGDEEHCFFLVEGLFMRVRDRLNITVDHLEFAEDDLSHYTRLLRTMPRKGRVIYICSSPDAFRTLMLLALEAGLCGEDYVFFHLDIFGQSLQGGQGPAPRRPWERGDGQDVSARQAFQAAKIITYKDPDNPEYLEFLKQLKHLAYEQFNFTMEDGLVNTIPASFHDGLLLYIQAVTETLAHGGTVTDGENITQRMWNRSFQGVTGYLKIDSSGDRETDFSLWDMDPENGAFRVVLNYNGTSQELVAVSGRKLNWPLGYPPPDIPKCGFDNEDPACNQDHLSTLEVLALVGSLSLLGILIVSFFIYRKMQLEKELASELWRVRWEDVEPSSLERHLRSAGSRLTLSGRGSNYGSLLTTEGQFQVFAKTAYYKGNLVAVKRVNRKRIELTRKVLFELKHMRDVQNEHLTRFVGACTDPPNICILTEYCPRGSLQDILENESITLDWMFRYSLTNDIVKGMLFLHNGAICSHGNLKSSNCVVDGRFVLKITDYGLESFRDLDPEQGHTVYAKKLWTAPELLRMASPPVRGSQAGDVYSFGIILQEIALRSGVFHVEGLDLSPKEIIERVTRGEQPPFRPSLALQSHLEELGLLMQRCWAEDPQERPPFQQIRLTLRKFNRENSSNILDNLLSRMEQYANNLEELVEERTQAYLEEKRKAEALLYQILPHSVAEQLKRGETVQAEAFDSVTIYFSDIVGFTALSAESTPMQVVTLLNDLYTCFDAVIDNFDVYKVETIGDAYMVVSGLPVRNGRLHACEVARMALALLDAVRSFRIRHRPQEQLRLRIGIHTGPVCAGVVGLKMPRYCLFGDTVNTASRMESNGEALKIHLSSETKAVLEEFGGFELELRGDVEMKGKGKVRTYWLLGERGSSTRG
# Sequence of Atrial natriuretic peptide receptor 2 (Homo sapiens) (P20594 whole entry, looked up): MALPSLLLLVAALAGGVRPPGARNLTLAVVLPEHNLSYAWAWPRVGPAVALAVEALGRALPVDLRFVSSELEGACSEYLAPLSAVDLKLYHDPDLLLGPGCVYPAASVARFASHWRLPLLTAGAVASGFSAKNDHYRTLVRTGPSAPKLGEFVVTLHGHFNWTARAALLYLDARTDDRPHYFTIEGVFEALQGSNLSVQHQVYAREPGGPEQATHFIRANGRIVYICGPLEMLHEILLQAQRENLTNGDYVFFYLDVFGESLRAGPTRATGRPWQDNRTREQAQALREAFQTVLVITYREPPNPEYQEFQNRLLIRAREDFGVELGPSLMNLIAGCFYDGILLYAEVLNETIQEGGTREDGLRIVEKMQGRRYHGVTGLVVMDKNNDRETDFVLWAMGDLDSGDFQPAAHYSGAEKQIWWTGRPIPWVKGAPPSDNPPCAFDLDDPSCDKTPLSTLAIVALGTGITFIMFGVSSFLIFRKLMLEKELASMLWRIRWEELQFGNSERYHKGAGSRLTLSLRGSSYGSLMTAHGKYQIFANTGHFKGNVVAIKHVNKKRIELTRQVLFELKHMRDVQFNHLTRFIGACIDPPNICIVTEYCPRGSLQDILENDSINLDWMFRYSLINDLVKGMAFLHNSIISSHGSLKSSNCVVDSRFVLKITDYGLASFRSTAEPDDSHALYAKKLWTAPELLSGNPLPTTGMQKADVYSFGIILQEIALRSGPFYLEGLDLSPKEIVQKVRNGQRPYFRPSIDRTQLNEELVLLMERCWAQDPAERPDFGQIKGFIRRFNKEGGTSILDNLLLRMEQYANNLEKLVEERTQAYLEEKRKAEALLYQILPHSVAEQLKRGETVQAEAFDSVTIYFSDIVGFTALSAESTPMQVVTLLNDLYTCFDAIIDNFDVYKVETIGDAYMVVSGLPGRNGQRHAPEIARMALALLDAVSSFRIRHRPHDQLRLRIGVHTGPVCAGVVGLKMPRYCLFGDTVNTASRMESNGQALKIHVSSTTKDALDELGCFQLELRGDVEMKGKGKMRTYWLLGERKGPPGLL
compound,measurement,setting,value
COc1cc2nc(N3CCN(C(=O)C4CCCO4)CC3)nc(N)c2cc1OC (configuration not stated),Potency,[1],inactive
same,Potency,[2],inactive
same,Potency,[3],inactive
same,Potency,[4],inactive
same,outcome,[5],inactive
same,Potency,[6],inactive
same,Potency,[7],inactive
same,Potency,[8],inactive
same,Potency,[9],inactive
same,Potency,[10],inactive
same,Potency,[11],inactive
same,Potency,[12],inactive
same,Potency,[13],inactive
same,Potency,[14],inactive
Oc1ccc2ccccc2c1SSc1c(O)ccc2ccccc12,outcome,[2],inactive; inac
same,Potency,[4],inactive
same,outcome,[15],inactive
same,outcome,[16],inactive
same,Potency,[17],inactive
same,outcome,[5],inactive
same,Potency,[18],inactive
same,Potency,[12],19.2 µM (active)
same,Potency,[13],26.4 µM (active)
O=C(c1ccccc1)c1ccc2n1CCC2C(=O)O (configuration not stated),Potency,[1],inactive
same,Potency,[2],inactive
same,Potency,[3],inactive
same,Potency,[4],inactive
same,outcome,[15],inactive
same,outcome,[16],inactive
same,Potency,[17],inactive
same,outcome,[5],inactive
same,Potency,[19],inactive
same,Potency,[10],inactive
same,Potency,[18],inactive
same,Potency,[11],inactive
same,Potency,[13],inactive
same,Potency,[14],inactive
NCCCCNCCCN,Potency,[1],inactive
same,Potency,[2],inactive
same,Potency,[3],inactive
same,Potency,[4],inactive
same,outcome,[15],inactive
same,outcome,[16],inactive
same,Potency,[17],inactive
same,outcome,[5],inactive
same,Potency,[7],inactive
same,Potency,[8],inactive
same,Potency,[9],3.32 µM (active)
same,Potency,[19],inactive
same,Potency,[18],inactive
same,Potency,[12],7.64 µM (active)
same,Potency,[13],4.18 µM (active)
CC1(C)NC(=O)N(c2ccc([N+](=O)[O-])c(C(F)(F)F)c2)C1=O,Potency,[1],inactive
same,Potency,[3],inactive
same,Potency,[4],inactive
same,outcome,[15],inactive
same,Potency,[17],inactive
same,outcome,[5],inactive
same,Potency,[6],inactive
same,Potency,[7],inactive
same,Potency,[8],inactive
same,Potency,[9],inactive
same,Potency,[19],inactive
same,Potency,[10],inactive
same,Potency,[18],inactive
same,Potency,[11],inactive
same,Potency,[12],inactive
same,Potency,[13],inactive
same,Potency,[14],inactive
c1cnc2cc3c(cc2n1)C1CNCC3C1,Potency,[4],inactive
same,outcome,[15],inactive
same,outcome,[16],inactive
same,Potency,[17],inactive
same,Potency,[6],inactive
same,Potency,[7],inactive
same,Potency,[8],inactive
same,Potency,[9],4.69 µM (active)
same,Potency,[19],inactive
same,Potency,[10],inactive
same,Potency,[18],inactive
same,Potency,[11],inactive
same,Potency,[12],inactive
CCOC(=O)C1=C(O)C(=O)N(Cc2ccccc2)C1,Potency,[4],inactive
same,outcome,[15],inactive
same,outcome,[16],inactive
same,Potency,[17],inactive
same,Potency,[6],inactive
same,Potency,[7],inactive
same,Potency,[8],inactive
same,Potency,[9],inactive
same,Potency,[18],inactive
same,Potency,[11],inactive
same,Potency,[12],inactive
same,Potency,[13],inactive
same,Potency,[14],inactive
CNC[C@H](O)c1ccc(O)c(O)c1,Potency,[1],inactive
same,Potency,[2],inactive
same,Potency,[3],inactive
same,Potency,[4],inactive
same,outcome,[15],inactive
same,outcome,[16],inactive
same,Potency,[17],inactive
same,outcome,[5],inactive
same,Potency,[6],inactive
same,Potency,[7],inactive
same,Potency,[8],inactive
same,Potency,[9],inactive
same,Potency,[19],inactive
same,Potency,[11],inactive
same,Potency,[12],inactive
same,Potency,[14],inactive
O=C(O)c1cccnc1Nc1cccc(C(F)(F)F)c1,Potency,[2],inactive
same,Potency,[3],inactive
same,Potency,[4],inactive
same,outcome,[15],inactive
same,outcome,[16],inactive
same,Potency,[17],inactive
same,outcome,[5],inactive
same,Potency,[6],inactive
same,Potency,[7],inactive
same,Potency,[8],inactive
same,Potency,[9],26.6 µM (active)
same,Potency,[19],inactive
same,Potency,[18],inactive
same,Potency,[11],inactive
same,Potency,[12],inactive
same,Potency,[13],inactive
same,Potency,[14],inactive
Cc1c(OCC(F)(F)F)ccnc1CS(=O)c1nc2ccccc2[nH]1 (configuration not stated),Potency,[1],inactive
same,Potency,[4],inactive
same,outcome,[15],inactive
same,outcome,[16],inactive
same,Potency,[17],inactive
same,outcome,[5],inactive
same,Potency,[6],inactive
same,Potency,[7],inactive
same,Potency,[8],inactive
same,Potency,[20],inactive
same,Potency,[19],inactive
same,Potency,[10],inactive
same,Potency,[18],inactive
same,Potency,[11],inactive
same,Potency,[12],inactive
same,Potency,[13],inactive
same,Potency,[14],inactive
O=c1cc(N2CCOCC2)oc2c(-c3ccccc3)cccc12,Potency,[1],inactive
same,Potency,[2],inactive
same,Potency,[3],inactive
same,Potency,[4],inactive
same,outcome,[15],inactive
same,outcome,[16],inactive
same,Potency,[17],inactive
same,outcome,[5],inactive
same,Potency,[8],16.6 µM (active)
same,Potency,[9],9.35 µM (active)
same,Potency,[13],20.9 µM (active)
same,Potency,[14],inactive
Cc1nc(Nc2ncc(C(=O)Nc3c(C)cccc3Cl)s2)cc(N2CCN(CCO)CC2)n1,Potency,[4],inactive
same,Potency,[6],inactive
same,Potency,[7],23.5 µM (active) and 8.41 µM (active)
same,Potency,[8],18.7 µM (active) and 15 µM (active)
same,Potency,[20],3.72 µM (active) and 3.35 µM (active)
same,Potency,[9],18.7 µM (active) and 16.8 µM (active)
same,Potency,[18],18.7 µM (active) and 13.3 µM (active)
same,Potency,[13],inactive
CN1C(C(=O)Nc2ccccn2)=C(O)c2sccc2S1(=O)=O,Potency,[4],inactive
same,Potency,[6],inactive
same,Potency,[7],inactive
same,Potency,[8],inactive
same,Potency,[20],inactive
same,Potency,[9],inactive
same,Potency,[19],inactive
same,Potency,[10],inactive
same,Potency,[18],inactive
same,Potency,[11],inactive
same,Potency,[12],inactive
same,Potency,[13],inactive
Cc1cc2c(s1)Nc1ccccc1N=C2N1CCN(C)CC1,Potency,[4],inactive
same,Potency,[6],inactive
same,Potency,[7],inactive
same,Potency,[8],inactive
same,Potency,[9],inactive
same,Potency,[19],inactive
same,Potency,[10],inactive
same,Potency,[18],inactive
same,Potency,[11],inactive
same,Potency,[12],inactive
same,Potency,[13],inactive
COc1c2occc2cc2ccc(=O)oc12,Potency,[4],inactive
same,Potency,[6],inactive
same,Potency,[7],inactive
same,Potency,[8],inactive
same,Potency,[20],inactive
same,Potency,[9],inactive
same,Potency,[19],inactive
same,Potency,[10],inactive
same,Potency,[11],inactive
same,Potency,[12],inactive
same,Potency,[13],inactive
CCC[C@@H]1C[C@@H](C(=O)N[C@@H]([C@H]2O[C@H](SC)[C@H](O)[C@@H](O)[C@H]2O)[C@@H](C)O)N(C)C1,Potency,[4],inactive
same,Potency,[6],inactive
same,Potency,[7],inactive
same,Potency,[8],inactive
same,Potency,[20],inactive
same,Potency,[9],inactive
same,Potency,[19],inactive
same,Potency,[10],inactive
same,Potency,[18],inactive
same,Potency,[11],inactive
same,Potency,[12],inactive
same,Potency,[13],inactive
same,Potency,[14],inactive
